Compounds with a hit are over-represented: about 19% of the library has one in this group of screens.
HT1080-NT tox – kills 2HG-producing HT-1080-NT fibrosarcoma cells. HT-1080-NT fibrosarcoma viability, CellTiter-Glo ATP luminescence, 48 h. Potency, µM (top dose mostly 46.1 µM), without a hit: top-dose activity, negative = less viability, most hits filed as cytotoxic. hit rate 1.6% among 360,000;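 note: NT is the 2HG producing partner of a matched IDH1 knockdown line; 0% = DMSO-treated cells and -100% = media-only wells without cells; nearly all actives have a fitted effect of over 55% in size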
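Compounds were tested in concentration-response format on HT-1080-NT cells for 48 hours at 37 degrees C. Cell viability came from CellTiter-Glo luminescence; curves were classified by r2, response magnitude and activity.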
KB-V1 cytotox – KB-V1 MDR subline cytotoxicity. hit rate 3.4% among 400,000. KB-V1 MDR cells viability, CellTiter-Glo, 72 h. Potency, µM (series often up to 46.1 µM), actives largely listed as cytotoxic; note: nearly all actives have a fitted effect of over 60% in size
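Cytotoxicity toward P-gp-expressing KB-V1 cells was determined as loss of CellTiter-Glo luminescence after 72 h at 37 degrees C. Compounds were tested in quantitative HTS format across a concentration range, with curves fitted to normalized data.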
KB-3-1 cytotox – kills parental KB-3-1 adenocarcinoma cells. KB-3-1 viability, CellTiter-Glo ATP luminescence, 72 h. Potency, µM (doses to about 46.1 µM), actives largely listed as cytotoxic. hit rate 1.4% among 400,000. AID 1347075; note: nearly all actives have a fitted effect of over 60% in size
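Viability of parental KB-3-1 cells, measured by CellTiter-Glo luminescence, followed a 72 h incubation at 37 °C with pinned compounds in phenol-red-free DMEM containing 10% FBS.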
TDP1 cell CPT – growth inhibition of DT40 Tdp1-/-;hTDP1 cells with camptothecin (screen for TDP1 inhibitors). hit rate 12% among 420,000. Potency, µM (titrated, usually from 46.2 µM), for inactives: at the highest dose activity change, negative = growth inhibition, hits mostly inhibitors. chicken DT40 Tdp1-/-;hTDP1 cells + 20 nM CPT, ATP luminescence, 48 h; note: nearly all actives have a fitted effect of over 55% in size
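Chicken DT40 Tdp1-/- cells stably complemented with human TDP1 were seeded at 400 cells/well in medium containing 20 nM camptothecin, exposed to pin-transferred compounds, and grown at 37 °C for at least 48 hr. Viability was read as ATP luminescence.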
TDP1 cell noCPT – qHTS for Inhibitors of human tyrosyl-DNA phosphodiesterase 1 (TDP1): qHTS in cells in absence of CPT. DT40 Tdp1-/- hTDP1 cells, no CPT, ATP luminescence, 48 h. Potency, µM (doses to about 46.2 µM), inactives show at the top dose activity change, negative = growth inhibition, actives largely listed as inhibitors. hit rate 15% among 420,000. AID 686978, 2013; note: nearly all actives have a fitted effect of over 55% in size
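Compound effects on proliferation are scored in DT40 Tdp1-/-;hTDP1 cells in the absence of CPT. ATP levels (CellTiter-Glo luminescence) are recorded after a ≥48 hr, 37 °C incubation.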
HT1080 IDH1KD tx – toxicity to HT-1080 IDH1 knockdown cells (counter line). HT-1080 IDH1 knockdown viability, ATP luminescence, 48 h. hit rate 2% among 360,000. AID 686971. Potency, µM (top dose mostly 46.1 µM), for inactives: at the highest dose activity, negative = toxicity, most hits filed as cytotoxic;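 note: 0% = DMSO wells and -100% = cell-free medium wells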
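Viability of IDH1-knockdown HT-1080 fibrosarcoma cells was assessed by CellTiter-Glo after 48 h at 37 °C with titrated compound; concentration-effect curves were classified by fit quality and response size.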
Numbers without * were called inactive; i = inactive; ? = inconclusive; / = no result given; ! = a repeat was not active; [ ] = remark or other dose. Calls come from the whole dose curve; as a rule, active = well fitted curve in the direction sought with a large enough effect; inconclusive = small, poorly fitted or top-dose-only effect, or another doubt; inactive = no such curve, though single readings can be large; an effect the other way counts as inactive or inconclusive. Unless noted, % is set by controls: 0 for no effect and ±100 for the full control effect; potency is the fitted concentration of half-maximal effect.

SMILES	HT1080-NT tox	KB-V1 cytotox	KB-3-1 cytotox	TDP1 cell CPT	TDP1 cell noCPT	HT1080 IDH1KD tx
CC(=O)N1CCOc2cc(S(=O)(=O)NCc3ccc(C)cc3)c(C)cc21	/	/	/	-10%	-14%	/
CC(=O)c1cccc(S(=O)(=O)Nc2cccnc2)c1	-3%	i	i	4%	-11%	2%
CCc1ccc(NC(=O)CSc2nc3ncccc3[nH]2)cc1	/	/	/	?	13µM*	/
COc1ccccc1NC(=O)c1cc2c(CO)cnc(C)c2oc1=Nc1ccccc1	16%	?	i	?	8.2µM*	17%
CN1CCN(C(=O)c2ccccc2NC(=O)c2sc3ccccc3c2Cl)CC1	-10%	i	i	?	?	-8%
CCOc1ccc2c3c(c(=O)oc2c1OCC)CCCC3	-2%	7.3µM*	i	?	?	10%[9.24 µM]
O=C(CC(c1ccco1)C1CCCCC1=O)c1ccccc1 (centres undefined)	-10%	?	i	?	?	-10%
CCc1ccc(OC(=O)/C=C/c2ccco2)cc1	0%	i	i	-4%	14%	1%
COc1cccc(-n2c(SCc3ccccc3C)nc3c([nH]c4ccccc43)c2=O)c1	/	23µM*	i	?	?	/
Cn1c(SCC(=O)N2CCCC2=O)nnc1-c1ccccc1F	11%	i	i	1%	22%	19%
O=C(c1n[nH]c2ccccc12)N1CCN(c2ccc(F)cc2)CC1	10%	i	i	-28%	-26%	12%
C#Cc1ccc(CN2CCC(C(=O)Nc3ccc(Oc4ccccc4)nc3)CC2)cc1	-30%	?	?	15µM*	?	?
Cc1nn2c(=O)cc(COC(=O)Cc3ccccc3)nc2s1	/	i	i	1%	-6%	/
O=c1[nH]ccc2c(O)cccc12	?	i	i	?	21µM*	?
COCCCN1C(=O)C(CC(=O)NCc2cccc3ccccc23)CC(C(=O)N2CCCCCC2)=C1C (centres undefined)	-2%	10µM*	/	-6%	12%	-8%
Cc1cccc(-c2cc(NC=O)c3ncc(-c4cccc(C(=O)N(C)C)c4)n3c2)c1	?	?	i	?	16µM*	0%
CCCCCCC1CCC(C(=O)N2CCOCC2)CC1 (centres undefined)	10%	i	i	?	?	-9%
COc1ccc(/C=N/NC(=O)c2cc(C(C)(C)C)[nH]n2)cc1COc1ccc(F)cc1F	?	?	?	?	23µM*	?
Cc1nc2ccccc2c(=O)n1/N=C/c1cn(-c2ccccc2)nc1-c1cccs1	-22%	i	?	?	21µM*	-19%
Cc1sc2ncn(/N=C/c3ccco3)c(=O)c2c1C	?	i	i	9%	-8%	19%
CC(=O)N(Cc1cc2ccccc2[nH]c1=O)c1ccc(C)cc1	3%	i	i	?	?	0%
CS(=O)(=O)N(CC(=O)NCCSCc1cccc(Cl)c1)c1ccc(F)cc1	-9%	i	i	-17%	-17%	-1%
